Measured values from PubChem BioAssay (Tox21).
Where “and” joins values, the source holds several entries; their conditions need not be identical. Equal values may be shown once. Inconclusive results are not listed. Where a call stands in place of a potency, no number is given. Some compounds were tested as several samples or in several runs, with calls that do not always agree. Calls of active or inactive are those of the source. Unless noted, calls follow the shape of the dose curve; as a rule, active = well fitted curve in the direction sought with a large enough effect in the repeat runs; inconclusive = weak or mixed curves; inactive = no such curve, though single readings can be large; an effect the other way counts as inactive or inconclusive.

Key:
[1] = biological target: Peroxisome proliferator-activated receptor delta (Homo sapiens) (UniProt Q03181); assay: qHTS assay to identify small molecule agonists of the peroxisome proliferator-activated receptor delta (PPARd) signaling pathway (AID 743212; calls by dose curve;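 also: HEK293H cells with PPARd UAS beta-lactamase reporter GeneBLAzer system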; also: potency is read from the fitted curve at half-maximal effect)
Summary of the method: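 Beta-lactamase reporter readout: a ratiometric FRET signal from the LiveBLAzer substrate after 2 h at room temperature. Compound exposure at 37 °C in PPARδ-bla HEK293H cells driven by an upstream activator sequence.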

[2] = biological target: Peroxisome proliferator-activated receptor delta (Homo sapiens) (UniProt Q03181); assay: qHTS assay to identify small molecule antagonists of the peroxisome proliferator-activated receptor delta (PPARd) signaling pathway (AID 743215; active = well fitted inhibition curve with a large enough effect in the signal ratio in the repeat runs, not every such curve was filed as active; the % refers to the signal ratio;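 also: cells stimulated with agonist L165041 at 300 nM final during compound exposure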; also: potency is read from the fitted curve at half-maximal effect)
Summary of the method: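 Here, a reporter line (HEK293H, beta-lactamase under a UAS) measures PPARd signaling. Compounds are tested against agonist L165041 at 300 nM final concentration over 17 h at 37 C, with fluorescence read after substrate.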

[3] = qHTS assay to identify small molecule antagonists of the farnesoid-X-receptor (FXR) signaling pathway - cell viability counter screen (AID 743221; active = well fitted cell-killing curve with a large enough effect in the repeat runs, not every such curve was filed as active; also: nearly all actives have a fitted effect of over 50% in size; also: potency is read from the fitted curve at half-maximal effect)
Summary of the method: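 Luminescence from CellTiter-Glo measures cytotoxicity in GeneBLAzer FXR-UAS-bla HEK 293T cells. Cells were exposed to compounds with 50 uM chenodeoxycholic acid (final) for 16 h at 37 C, in wells also used for the reporter readout.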

[4] = biological target: Vitamin D3 receptor (Homo sapiens) (UniProt P11473); assay: qHTS assay to identify small molecule agonists of the vitamin D receptor (VDR) signaling pathway (AID 743222; calls by dose curve)
Summary of the method: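 Tox21 cell reporter format: VDR-bla line, 16 h compound exposure in 5% CO2 at 37C, then fluorescence intensity after 2 h with LiveBLAzer B/G FRET substrate.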

[5] = biological target: Vitamin D3 receptor (Homo sapiens) (UniProt P11473); assay: qHTS assay to identify small molecule antagonists of the vitamin D receptor (VDR) signaling pathway (AID 743223; active = well fitted inhibition curve with a large enough effect in the signal ratio in the repeat runs, not every such curve was filed as active; the % refers to the signal ratio; also: potency is read from the fitted curve at half-maximal effect)
Summary of the method: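 Antagonist mode uses 1alpha,25-dihydroxyvitamin D3 at 3 nM final as stimulus. VDR-bla cells receive compounds in DMSO, incubate 16 h at 37C, then a beta-lactamase FRET substrate for 2 h at room temperature before fluorescence measurement.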

[6] = qHTS assay to identify small molecule agonists of the vitamin D receptor (VDR) signaling pathway - cell viability counter screen (AID 743224); also: nearly all actives have a fitted effect of over 50% in size; also: potency is read from the fitted curve at half-maximal effect
Summary of the method: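 CellTiter-Glo viability readout on VDR-bla cells, measured after 16 h of compound treatment at 37C in the same wells.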

[7] = qHTS assay to identify small molecule antagonists of the vitamin D receptor (VDR) signaling pathway - cell viability counter screen (AID 743225); also: nearly all actives have a fitted effect of over 50% in size; also: potency is read from the fitted curve at half-maximal effect
Summary of the method: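 Read-out: CellTiter-Glo luminescence measured 30 min after reagent addition at room temperature. Cells were VDR-bla HEK 293T exposed 16 h at 37C, 5% CO2, to compound with 3 nM final calcitriol agonist.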

[8] = qHTS assay to identify small molecule agonists of the NFkB signaling pathway - cell viability counter screen (AID 1159515; calls by dose curve; also: nearly all actives have a fitted effect of over 55% in size; also: potency is read from the fitted curve at half-maximal effect)
Summary of the method: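 Tox21 library compounds were tested for cytotoxicity against NFkB-bla ME-180 cells during a 5 hr exposure at 37 C. CellTiter-Glo luminescence served as the viability read-out.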

[9] = qHTS assay to identify small molecule agonists of the endoplasmic reticulum stress response signaling pathway - cell viability counter screen (AID 1159517; calls by dose curve; also: nearly all actives have a fitted effect of over 50% in size; also: potency is read from the fitted curve at half-maximal effect)
Summary of the method: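 ESRE-bla HeLa cells (1,500/well) were plated overnight at 37 C and exposed to compounds for 5 hr. After the 2 hr beta-lactamase substrate read, CellTiter-Glo went into the same wells, and luminescence was read after 30 min at room temperature.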

[10] = biological target: Nuclear receptor ROR-gamma (Homo sapiens) (UniProt P51449); assay: qHTS assay to identify small molecule antagonists of the retinoid-related orphan receptor gamma (ROR-gamma) signaling pathway (AID 1159521; also: nearly all actives have a fitted effect of over 50% in size; also: potency is read from the fitted curve at half-maximal effect)
Summary of the method: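 CHO Tet-on RORγ, RORE-luc reporter. Cpd 2 h pre-incubation, then dox hyclate 1 uM final, 16 h, 37 C/5% CO2. ONE-Glo luminescence; decrease = antagonist.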

[11] = qHTS assay to identify small molecule agonists of the AP-1 signaling pathway - cell viability counter screen (AID 1159525; calls by dose curve; also: nearly all actives have a fitted effect of over 55% in size; also: potency is read from the fitted curve at half-maximal effect)
Summary of the method: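 Intracellular ATP by Cell Titer Glo luminescence (30 min, RT) in the same ME-180 AP-1-bla wells after the 5 h compound exposure at 37 °C. Normalised to tetra n-octyl ammonium bromide and DMSO controls.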

[12] = qHTS assay to identify small molecule agonists of the peroxisome proliferator-activated receptor delta (PPARd) signaling pathway - cell viability counter screen (AID 743211); also: nearly all actives have a fitted effect of over 55% in size; also: potency is read from the fitted curve at half-maximal effect
Summary of the method: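 HEK293H PPARd-bla, 3000 cells/well; 5 h preincubation 37C/5% CO2; cpd in DMSO, 17 h 37C; B/G FRET substrate 2 h RT; CellTiter-Glo 30 min RT, luminescence.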

[13] = qHTS assay to identify small molecule agonists of the farnesoid-X-receptor (FXR) signaling pathway - cell viability counter screen (AID 743218); also: nearly all actives have a fitted effect of over 45% in size; also: potency is read from the fitted curve at half-maximal effect
Summary of the method: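 Quantitative HTS counter screen measuring ATP-based viability via CellTiter-Glo luminescence in HEK 293T cells carrying a UAS-driven beta-lactamase reporter, after 16 h compound exposure at 37 C.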

[14] = qHTS assay to identify small molecule antagonists of the retinoid-related orphan receptor gamma (ROR-gamma) signaling pathway - cell viability counter screen (AID 1159520); also: nearly all actives have a fitted effect of over 50% in size; also: potency is read from the fitted curve at half-maximal effect
Summary of the method: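 Cytotoxicity was read from cellular ATP (CellTiter-Glo luminescence) after 16 hr at 37 C with 1 uM doxycycline induction. The inducer was added 2 hr after compound transfer to Tet-on ROR gamma CHO cells.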

[15] = biological target: Bile acid receptor (Homo sapiens) (UniProt Q96RI1); assay: qHTS assay to identify small molecule agonists of the farnesoid-X-receptor (FXR) signaling pathway (AID 743220; active = well fitted activation curve with a large enough effect in the signal ratio in the repeat runs, not every such curve was filed as active; the % refers to the signal ratio)
Summary of the method: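 FXR-UAS-bla HEK 293T cells carrying a UAS-driven beta-lactamase reporter were plated for 5 h at 37C/5% CO2, then exposed to DMSO-dissolved Tox21 10K compounds for 16 h at 37C. A LiveBLAzer B/G FRET substrate was loaded for 2 h at room temperature before fluorescence reading.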

[16] = qHTS assay to identify small molecule antagonists of the peroxisome proliferator-activated receptor delta (PPARd) signaling pathway - cell viability counter screen (AID 743213); also: nearly all actives have a fitted effect of over 50% in size; also: potency is read from the fitted curve at half-maximal effect
Summary of the method: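 Viability counter-screen, qHTS format: PPARd-bla HEK293H, L165041 300 nM final, 17 h compound exposure at 37 C, CellTiter-Glo luminescence after 30 min RT.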

[17] = biological target: Retinoic acid receptor RXR-alpha (Homo sapiens) (UniProt P19793); assay: qHTS assay to identify small molecule agonists of the RXR signaling pathway (AID 1159527; calls by dose curve; also: nearly all actives have a fitted effect of over 35% in size)
Summary of the method: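 Read-out: beta-lactamase FRET ratio (405 nm excitation, 460 and 530 nm emission) after 2 hr substrate loading at room temperature. Cells were RXR-alpha-UAS-bla HEK 293T treated with compounds for 16 hr in 2% charcoal-stripped FBS medium.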

[18] = biological target: Bile acid receptor (Homo sapiens) (UniProt Q96RI1); assay: qHTS assay to identify small molecule antagonists of the farnesoid-X-receptor (FXR) signaling pathway (AID 743217; active = well fitted inhibition curve with a large enough effect in the signal ratio in the repeat runs, not every such curve was filed as active; the % refers to the signal ratio; also: potency is read from the fitted curve at half-maximal effect)
Summary of the method: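 Test compounds are pin-transferred onto FXR-bla HEK 293T cells, then chenodeoxycholic acid is added at 50 uM final. After 16 h at 37 °C, LiveBLAzer B/G substrate is applied for 2 h at room temperature and fluorescence read.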

[19] = qHTS assay to identify small molecule agonists of the AP-1 signaling pathway (AID 1159526; calls by dose curve; also: potency is read from the fitted curve at half-maximal effect)

Sequence of Vitamin D3 receptor (Homo sapiens) (P11473 whole entry, looked up): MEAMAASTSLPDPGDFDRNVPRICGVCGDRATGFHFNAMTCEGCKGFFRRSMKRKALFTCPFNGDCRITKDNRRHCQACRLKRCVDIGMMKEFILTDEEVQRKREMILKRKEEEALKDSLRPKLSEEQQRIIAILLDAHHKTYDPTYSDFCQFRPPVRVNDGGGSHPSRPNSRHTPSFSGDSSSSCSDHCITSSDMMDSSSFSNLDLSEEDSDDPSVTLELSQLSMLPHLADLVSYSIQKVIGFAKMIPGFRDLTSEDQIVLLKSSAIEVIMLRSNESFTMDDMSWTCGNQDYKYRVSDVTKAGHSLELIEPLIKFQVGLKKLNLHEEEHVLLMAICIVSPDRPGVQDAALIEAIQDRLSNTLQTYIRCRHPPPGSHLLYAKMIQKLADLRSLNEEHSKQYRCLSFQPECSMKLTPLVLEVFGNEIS
Sequence of Peroxisome proliferator-activated receptor delta (Homo sapiens) (Q03181 whole entry, looked up): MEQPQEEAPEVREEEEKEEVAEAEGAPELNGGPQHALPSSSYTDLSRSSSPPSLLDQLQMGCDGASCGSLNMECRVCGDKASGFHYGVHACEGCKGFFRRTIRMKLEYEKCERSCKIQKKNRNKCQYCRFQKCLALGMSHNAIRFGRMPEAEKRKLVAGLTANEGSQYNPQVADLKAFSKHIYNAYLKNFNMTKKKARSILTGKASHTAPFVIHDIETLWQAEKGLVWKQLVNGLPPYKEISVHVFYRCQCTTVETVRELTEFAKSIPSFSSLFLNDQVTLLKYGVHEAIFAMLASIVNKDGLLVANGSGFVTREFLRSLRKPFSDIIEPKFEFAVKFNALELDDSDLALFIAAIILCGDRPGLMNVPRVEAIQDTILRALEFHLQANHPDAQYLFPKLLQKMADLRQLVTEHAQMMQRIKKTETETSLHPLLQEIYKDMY
Sequence of Retinoic acid receptor RXR-alpha (Homo sapiens) (P19793 whole entry, looked up): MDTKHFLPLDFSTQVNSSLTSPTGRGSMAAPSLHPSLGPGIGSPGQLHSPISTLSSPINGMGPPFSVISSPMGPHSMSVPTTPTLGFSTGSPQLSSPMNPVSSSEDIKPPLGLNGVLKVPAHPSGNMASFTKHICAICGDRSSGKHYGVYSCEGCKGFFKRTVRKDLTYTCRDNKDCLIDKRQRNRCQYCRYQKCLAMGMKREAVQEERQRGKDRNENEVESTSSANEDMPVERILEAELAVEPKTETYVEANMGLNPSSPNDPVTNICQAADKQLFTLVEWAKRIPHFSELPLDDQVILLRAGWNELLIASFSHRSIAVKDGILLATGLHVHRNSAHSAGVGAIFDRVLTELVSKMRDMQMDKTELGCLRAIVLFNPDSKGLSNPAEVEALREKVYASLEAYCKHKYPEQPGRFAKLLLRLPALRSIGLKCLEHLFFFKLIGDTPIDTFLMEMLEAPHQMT
Sequence of Bile acid receptor (Homo sapiens) (Q96RI1 whole entry, looked up): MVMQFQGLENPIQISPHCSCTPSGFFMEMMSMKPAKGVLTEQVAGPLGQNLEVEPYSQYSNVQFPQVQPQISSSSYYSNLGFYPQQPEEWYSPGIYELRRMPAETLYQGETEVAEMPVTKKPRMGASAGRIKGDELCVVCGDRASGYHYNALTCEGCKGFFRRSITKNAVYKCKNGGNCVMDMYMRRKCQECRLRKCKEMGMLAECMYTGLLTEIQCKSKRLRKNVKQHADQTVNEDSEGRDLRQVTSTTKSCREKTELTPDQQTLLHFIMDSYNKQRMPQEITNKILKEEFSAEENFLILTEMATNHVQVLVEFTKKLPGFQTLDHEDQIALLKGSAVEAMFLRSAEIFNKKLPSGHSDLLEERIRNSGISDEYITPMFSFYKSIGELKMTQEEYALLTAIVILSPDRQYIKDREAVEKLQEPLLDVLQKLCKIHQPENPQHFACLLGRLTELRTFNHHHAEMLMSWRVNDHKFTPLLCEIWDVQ

SMILES | Potency [1] | Potency [2] | Potency [3] | Potency [4] | Potency [5] | Potency [6] | Potency [7] | Potency [8] | Potency [9] | Potency [10] | Potency [11] | Potency [12] | Potency [13] | Potency [14] | Potency [15] | Potency [16] | Potency [17] | Potency [18] | Potency [19]
CC(C)CCCCCCc1ccc(O)cc1 | inactive | inactive | 22.3 µM (active) and 49 µM (active) | inactive | 22.3 µM (active) and 43.6 µM (active) | 19.8 µM (active) and 30.9 µM (active) | 31.4 µM (active) and 38.9 µM (active) | 39.6 µM (active) and 38.9 µM (active) | 35.3 µM (active) and 54.9 µM (active) | 2.48 µM (active) | 25 µM (active) and 49 µM (active) |  |  |  |  |  |  |  | 
NC(=Nc1ccccc1)Nc1ccccc1 | inactive | inactive | inactive |  |  | inactive | inactive | inactive | inactive | inactive | inactive | inactive | inactive | inactive |  |  |  |  | 
Cc1cc(Cc2cc(C)cc(C(C)(C)C)c2O)c(O)c(C(C)(C)C)c1 | inactive |  | inactive | inactive |  | 9.82 µM (active) and 13.8 µM (active) | 19.6 µM (active) and 19.5 µM (active) | 11 µM (active) and 17.4 µM (active) | 17.5 µM (active) and 21.9 µM (active) | 19.4 µM (active) and 27.3 µM (active) | 11 µM (active) and 13.8 µM (active) | 17.5 µM (active) and 15.5 µM (active) | 21.9 µM (active) | 21.8 µM (active) and 30.6 µM (active) | inactive |  |  |  | 
CC(C)(C)c1ccc(O)c(C(C)(C)C)c1 |  |  | 54.9 µM (active) | inactive |  | 34.5 µM (active) and 30.9 µM (active) | 24.4 µM (active) and 43.6 µM (active) | 48.8 µM (active) and 49 µM (active) | 54.7 µM (active) and 49 µM (active) | 43.1 µM (active) and inactive | 34.5 µM (active) | 38.7 µM (active) and 49 µM (active) |  | 54.3 µM (active) |  | 38.7 µM (active) and 49 µM (active) |  |  | 
Clc1ccc2c(c1)C(N1CCNCC1)=Nc1ccccc1O2 | inactive | inactive | inactive |  |  |  | 49 µM (active) and inactive | inactive | inactive | inactive | inactive | 27.5 µM (active) and 26.6 µM (active) | 38.9 µM (active) |  |  |  | inactive |  | 
Cc1cc(OCCOCC[N+](C)(C)Cc2ccccc2)ccc1C(C)(C)CC(C)(C)C |  |  | 54.6 µM (active) and 29.8 µM (active) |  |  | 17.3 µM (active) and 26.6 µM (active) | 13.7 µM (active) and 19 µM (active) | 38.7 µM (active) and 26.8 µM (active) | 19.4 µM (active) | 60.8 µM (active) and 29.8 µM (active) | 34.5 µM (active) and 26.8 µM (active) | 21.7 µM (active) and 11.9 µM (active) | 17.3 µM (active) and 18.8 µM (active) | 68.2 µM (active) and 29.8 µM (active) | inactive | 19.4 µM (active) |  | 54.6 µM (active) | 
CCOc1ccc2c(c1)C(C)=CC(C)(C)N2 |  |  | inactive |  |  | inactive | inactive | inactive | inactive | inactive | inactive | inactive | inactive | inactive |  | inactive |  |  | 
Cc1c(O)cccc1C(=O)N[C@@H](CSc1ccccc1)[C@H](O)CN1C[C@H]2CCCC[C@H]2C[C@H]1C(=O)NC(C)(C)C |  |  | 19 µM (active) and 26.6 µM (active) |  |  | 15.1 µM (active) and 26.6 µM (active) | 23.9 µM (active) and 21.3 µM (active) | inactive | inactive | 23.7 µM (active) and 9.44 µM (active) | inactive |  | 6.74 µM (active) and 26.6 µM (active) |  | inactive | 15.1 µM (active) and 23.7 µM (active) |  |  | inactive
Cc1cccc2n[nH]nc12 |  | inactive | inactive | inactive | inactive | inactive | inactive | inactive | inactive | inactive | inactive |  | inactive |  |  | inactive | inactive |  | inactive
CCCCCCCCCCCCCC[P+](CCCC)(CCCC)CCCC |  |  | 21.8 µM (active) and 21.9 µM (active) |  | 19.4 µM (active) and 24.5 µM (active) | 6.88 µM (active) and 7.76 µM (active) | 6.88 µM (active) and 7.76 µM (active) | 34.5 µM (active) and 21.9 µM (active) | 13.7 µM (active) and 15.5 µM (active) | 3.05 µM (active) and 4.86 µM (active) | 17.3 µM (active) and 21.9 µM (active) | 6.88 µM (active) and 8.71 µM (active) | 19.4 µM (active) and 24.5 µM (active) | 13.6 µM (active) and 10.9 µM (active) |  |  |  |  | 
CCCCCCC(O)CCCCCCCCCCC(=O)O (stereo not given) | 21.9 µM (active) | inactive |  |  |  | 19.6 µM (active) and 11 µM (active) |  | inactive | inactive |  | inactive | 19.6 µM (active) and 19.5 µM (active) | inactive | inactive |  |  | inactive | inactive and 34.7 µM (active) | 
c1ccc2c(c1)-c1cccc3c1c-2cc1ccccc13 |  | inactive | inactive |  |  | inactive | inactive | inactive | inactive |  |  |  | inactive | 53.2 µM (active) |  | inactive |  |  | 17 µM (active) and 38.9 µM (active)
CCN(CC)C(=S)SSC(=S)N(CC)CC |  | 0.0871 µM (active) | 222 nM (active) and 188 nM (active) |  |  | 110 nM (active) and 39.8 nM (active) and 188 nM (active) | inactive | 1 µM (active) and inactive | inactive | 344 nM (active) and 44.3 nM (active) and 188 nM (active) |  | 110 nM (active) and 44.7 nM (active) and 150 nM (active) | 0.0915 µM (active) | 24.3 µM (active) and 176 nM (active) |  | 123 nM (active) and 39.8 nM (active) and 150 nM (active) |  |  | 
